In the library only some 1.1% were active in any assay of this set; here they are far more common.
E-sel TNF inh: TNF alpha driven E-selectin expression inhibition | inhibition, % at 2 µM | AID 1246 | HUVEC TNFa-induced E-selectin immunofluorescence, high content | 0.71% of 120,000 active;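 active = inhibition above the batch mean plus 3 SD, and confirmed as a hit on visual image review, cut at about 43% in these data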
HUVEC tox TNFa: HUVEC cytotoxicity counter-screen, TNF alpha stimulated. 0.17% of 93,000 active. AID 848. cell count reduction, % at 2 µM. HUVEC TNFalpha-stimulated, Hoechst cell count, imaging;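 active = cell count reduction exceeding the screen mean by over 5 SD, scaled to untreated wells per plate, cut at about 78% in these data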;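 also: cells counted after 24 h of TNF alpha exposure following the 1 h pretreatment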
VCAM1 TNFa inh: reduces TNF alpha induced VCAM1 expression in HUVEC | HUVEC TNFa-induced VCAM-1 immunofluorescence, high-content imaging | inhibition, % at 2 µM | 0.48% of 95,000 active;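 active = inhibition above the batch mean plus 3 SD, with images confirmed as a hit by eye, cut at about 37% in these data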
cytoskel mod: cytoskeleton assembly modification. HUVEC TNFa F-actin phalloidin imaging, high content. inhibition, % at 2 µM. 0.18% of 91,000 active;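 active = inhibition above the batch mean plus 3 SD and confirmed as a hit by visual image inspection, cut at about 30% in these data, passing the limit was not always enough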
Numbers stand for hits; n = inactive; x = no result shown.

SMILES | E-sel TNF inh | HUVEC tox TNFa | VCAM1 TNFa inh | cytoskel mod
Cc1ccc2cc(C#N)c(N3CCCN(C(=O)C4CCCO4)CC3)nc2c1C (stereo unspecified) | n | x | x | x
CN(Cc1nc(-c2cnccn2)no1)Cc1n[nH]c2c1CCCC2 | n | x | x | x
Cc1cc(Br)ccc1SCC(=O)OCC(=O)NC1CCCC1 | n | x | x | x
Cc1cc(SCc2cc(=O)[nH]c3ccccc23)nc2ccccc12 | 64 | n | n | n
CC(=O)/C=C(\C)Nc1c(C)n(C)n(-c2ccccc2)c1=O | n | x | x | x
O=C(Nc1ccccc1)C1=C(c2ccccc2)S(=O)(=O)CCS1(=O)=O | 99.8 | x | x | x
Cc1cccc(N(C(=O)CCC(=O)Nc2nccs2)C(C(=O)NC(C)(C)C)c2ccc(O)cc2)c1 (stereo unspecified) | n | x | x | x
CCn1cc(C(=O)O)c(=O)c2cc(F)c(N3CCN(C(=S)NC(=O)c4ccc(Br)cc4)CC3)cc21 | 74 | x | x | x
Cc1c(C(=O)Nc2ccccc2)oc2c1C(=O)CC(C)(C)C2 | n | n | n | n
CCCCC(=O)NC(c1ccc([N+](=O)[O-])cc1)c1c(O)ccc2ccccc12 (stereo unspecified) | n | x | x | x
N#Cc1cc2sc3nnc(-c4ccncc4)n3c2cc1C#N | 58 | x | x | x
O=C1CC(c2ccccc2)n2nc(NC(=O)C3CCCO3)nc2N1 (stereo unspecified) | 45.2 | n | n | x
Cc1ccc(-c2csc(=S)n2CC(=O)OCC(=O)NCc2ccc(F)cc2)cc1 | x | n | n | n
CN(Cc1ccccc1)C(=S)NC(=O)C1CCCCC1 | 93 | x | x | x
C[n+]1ccc(/C=N/Nc2nc(Cl)c(C#N)c(Cl)c2Cl)cc1 | n | x | x | x
COCCN1CN(S(=O)(=O)c2ccccc2)c2nc3ccccc3nc21 | 63.2 | x | x | x
COc1ccc(C(=O)c2ccc(N(C)C)cc2)c(OC)c1 | x | n | n | n
c1ccc(Nc2ccc3c4c(cccc24)CC3)cc1 | n | n | n | n
CC(C)C(c1nnnn1Cc1ccc2c(c1)OCO2)N1CCN(c2ccccc2)CC1 (stereo unspecified) | n | n | n | n
Cc1ccc(CC2S/C(=C(/C#N)C(=O)NCc3ccco3)N(c3ccccc3)C2=O)cc1 (stereo unspecified) | n | n | n | 63.4
Cc1cccc(NC(=O)CSc2ccc(C(N)=O)cc2[N+](=O)[O-])c1C | n | x | x | x
CC(c1ccco1)N(C(=O)C12CC3CC(CC(C3)C1)C2)c1ccccn1 (stereo unspecified) | 100 | n | n | n
COc1cccc(CNC(=O)C2CCN(S(=O)(=O)N3CCCCC3)CC2)c1 | n | n | n | n
Nc1nnnn1/N=C/C=C/c1ccccc1 | n | x | x | x
COc1ccc(N2CCN(CC(O)COc3ccc4c(c3)CCC4)CC2)cc1 (stereo unspecified) | n | n | n | x
SMILES | E-sel TNF inh | HUVEC tox TNFa | VCAM1 TNFa inh | cytoskel mod
COc1ccc(NC(=O)CN(C)CC(=O)Nc2ccccc2SC)cc1 | 70 | x | x | x
CCCOC(=O)CSC1=C(C#N)C(c2ccccc2OC)C(C#N)C(=O)N1 (stereo unspecified) | x | 83 | 92 | n
Cn1c(CNc2ccccc2O)nc2ccccc21 | x | 89 | 59 | n
O=C(c1nc2ccccn2c1CNCCCn1nnc2ccccc21)N1CCOCC1 | n | x | x | x
Cc1cc2cc(CCNC(=O)C(=O)c3c[nH]c4ccccc34)c(=O)[nH]c2cc1C | n | x | x | x
CCOC(=O)c1ccc(NC(=O)CCNc2c(N3CCCC3)c(=O)c2=O)cc1 | n | n | 69.6 | n
O=C(Nc1ccccc1C(=O)NCc1ccccc1)c1ccccc1 | n | n | n | n
Cn1c(=O)c2c(nc(SCC(=O)c3ccccc3F)n2C)n(C)c1=O | n | x | x | x
Cc1[nH]c2ccc(Br)cc2c(=O)c1CN1CCOCC1 | n | n | n | n
COC(=O)c1ccc(CO/N=C/c2ccc(OC)cc2)o1 | n | x | x | x
CCOC(=O)C1CCCN(c2ncnc3c2cnn3-c2ccc(Cl)cc2)C1 (stereo unspecified) | 63 | n | n | x
O=C(NCc1cccnc1)Nc1cccc(NC(=O)NCc2cccnc2)c1 | n | x | x | x
O=S1(=O)CCC(NC(=S)N2CCCCCC2)C1 (stereo unspecified) | 70 | x | x | x
COc1cccc(NC(=O)CN(C)CC(=O)Nc2ccc(C)cc2Cl)c1 | n | x | x | x
COc1ccccc1-n1cnc2cc(NCc3cccs3)ccc21 | n | n | 82 | 32
O=C1CCCc2c1cc(C(=O)NC1CCSC1=O)c(=O)n2-c1ccccc1 (stereo unspecified) | n | 94.0 | x | n
COc1ccc(S(=O)(=O)Nc2cc3c(C(C)=O)c(C)oc3c3ccccc23)cc1 | n | n | 79.5 | x
COc1ccccc1CNC(=O)CSc1nc(N)c(C#N)c(-c2cccs2)c1C#N | x | n | n | n
COc1ccc(NC(=S)N2CCC(c3nc4ccccc4o3)CC2)c(OC)c1 | n | x | x | x
CC(C)CCNC(=O)c1nnc(Cc2ccc(Cl)cc2)o1 | 70 | n | n | n
Cc1ccc(NC(=O)CSc2nc3ccccc3c3nc(CCc4c(C)n[nH]c4C)nn23)cc1F | 82.3 | n | n | n

From PubChem
